# Only a selection was taken, and the strongest signals are over-represented in it overall.
# B1: PX14343B-bfa-546-20-546 (Bacteroides fragilis) (protein)
# chain: CDLERYPLTDLSEETFWNSESNAELALTSLYRGSLTDGVEYNPSDWWSYHGMIMMEHLSDNAFDRRGENNPFFKISSGNLTADNAFIKRYWETSYKRIGYCNRFLVGIQNSSESEKKTRMIAEARFLRATQYFYLASYFKNVPLVENVLTGEEANNVTKTSQADILKWCVTEFTAAAADLPRFSAIPAGEAGRACKQAALAFLGRTCMLQKDWKSGAKAFHDIMELGDNAINANYQELFYPSTGTSNKENIFYIQYLENYLGTGLPQHALSAKDGGWSLVNPAADLYESYEFKDGTPFSYDDPRYDPSNLGKDRDPRLDYTIYYNGAIFMGTEYKMSPDYSAAKKEKLDYTSEASRTGFMMRKYFEESTPINDVQSANGLTPVIRYAEVLLGYLECLVEDNQTITQGILDETINAVRGRASVNMPPVTEVTPAKLREIVRHERRIELAMEGIRYWDIMRWGIAHEVLSQKIWGAPYPGSTQYATTTKEVDPTGNYRWYVGKRAFRNPTDYTWPIPQSEQNINPNLRD
# Experiments:
# Assay in all cases: glycan array binding signal (z-score within array); higher = stronger binding
# Conditions in all cases: glycan notation: IUPAC condensed, linker removed
# [1] = target: Fuc(a1-2)Gal(b1-3)GalNAc(b1-3)Gal
# Method in brief: (§1)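 Columns mapping to the same glycan were averaged after glycan names were converted to IUPAC-condensed notation. The data come from 3228 arrays in the Consortium for Functional Glycomics database, limited to those with an available protein sequence. Binding is reported as a within-array Z-score averaged across arrays of one protein sequence and across linkers.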
# [2] = target: Fuc(a1-2)Gal(b1-3)GlcNAc(b1-3)[Fuc(a1-2)Gal(b1-3)GlcNAc(b1-6)]GalNAc
# Method in brief: as §1
# [3] = target: Fuc(a1-2)Gal3S(b1-4)GlcNAc
# Method in brief: as §1
# [4] = target: Fuc(a1-2)Gal6S(b1-3)GlcNAc
# Method in brief: as §1
# [5] = target: Fuc(a1-2)Gal6S(b1-3)GlcNAc6S
# Method in brief: as §1
# [6] = target: Fuc(a1-2)Gal6S(b1-4)Glc6S
# Method in brief: as §1
# [7] = target: Fuc(a1-2)[Gal(a1-3)]Gal(b1-4)GlcNAc
# Method in brief: as §1
# [8] = target: Fuc(a1-2)[Gal(a1-3)]Gal(b1-4)[Fuc(a1-3)]Glc
# Method in brief: as §1
# [9] = target: Fuc(a1-2)[GalNAc(a1-3)]Gal(b1-4)GlcNAc(b1-3)Gal(b1-4)GlcNAc
# Method in brief: as §1
# [10] = target: Fuc(a1-2)[GalNAc(a1-4)]Gal(b1-4)GlcNAc
# Method in brief: as §1
# [11] = target: Fuc(a1-3)[Gal(b1-4)]GlcNAc6S
# Method in brief: as §1
# Gal(a1-3)Gal(b1-4)GlcNAc = target: Gal(a1-3)Gal(b1-4)GlcNAc
# Method in brief: as §1
# Gal(b1-3)Gal(b1-4)GlcNAc = target: Gal(b1-3)Gal(b1-4)GlcNAc
# Method in brief: as §1
# [12] = target: Gal(b1-3)GalNAc(a1-3)[Fuc(a1-2)]Gal(b1-4)Glc
# Method in brief: as §1
# [13] = target: Gal(b1-3)GlcNAc(b1-2)[Gal(b1-3)GlcNAc(b1-6)]Man(a1-6)[Gal(b1-3)GlcNAc(b1-2)Man(a1-3)]Man(b1-4)GlcNAc(b1-4)GlcNAc
# Method in brief: as §1
# [14] = target: Gal(b1-3)GlcNAc(b1-3)Gal(b1-4)GlcNAc(b1-3)Gal(b1-4)GlcNAc(b1-2)[Gal(b1-3)GlcNAc(b1-3)Gal(b1-4)GlcNAc(b1-3)Gal(b1-4)GlcNAc(b1-6)]Man(a1-6)[Gal(b1-3)GlcNAc(b1-3)Gal(b1-4)GlcNAc(b1-3)Gal(b1-4)GlcNAc(b1-2)Man(a1-3)]Man(b1-4)GlcNAc(b1-4)[Fuc(a1-6)]GlcNAc
# Method in brief: as §1
# [15] = target: Gal(b1-3)GlcNAc(b1-3)GalNAc
# Method in brief: as §1
# Gal(b1-4)GlcNAc = target: Gal(b1-4)GlcNAc
# Method in brief: as §1
# [16] = target: Gal(b1-4)GlcNAc(b1-3)Gal(b1-4)GlcNAc
# Method in brief: as §1
# [17] = target: Gal(b1-4)GlcNAc(b1-3)Gal(b1-4)GlcNAc(b1-3)Gal(b1-4)GlcNAc
# Method in brief: as §1
# [18] = target: Gal(b1-4)GlcNAc(b1-3)[Gal(b1-4)GlcNAc(b1-6)]Gal(b1-4)GlcNAc
# Method in brief: as §1
# Gal6S(b1-3)GlcNAc = target: Gal6S(b1-3)GlcNAc
# Method in brief: as §1
# Gal6S(b1-3)GlcNAc6S = target: Gal6S(b1-3)GlcNAc6S
# Method in brief: as §1
# Gal6S(b1-4)Glc = target: Gal6S(b1-4)Glc
# Method in brief: as §1
# Gal6S(b1-4)Glc6S = target: Gal6S(b1-4)Glc6S
# Method in brief: as §1
# Gal6S(b1-4)GlcNAc = target: Gal6S(b1-4)GlcNAc
# Method in brief: as §1
# Gal6S(b1-4)GlcNAc6S = target: Gal6S(b1-4)GlcNAc6S
# Method in brief: as §1
# GalNAc(b1-3)Gal = target: GalNAc(b1-3)Gal
# Method in brief: as §1
# [19] = target: GalNAc3S(b1-4)[Fuc(a1-3)]GlcNAc
# Method in brief: as §1
# GalNAc6S(b1-4)GlcNAc = target: GalNAc6S(b1-4)GlcNAc
# Method in brief: as §1
# [20] = target: GlcNAc(b1-2)[GlcNAc(b1-4)]Man(a1-3)[GlcNAc(b1-4)][GlcNAc(b1-2)Man(a1-6)]Man(b1-4)GlcNAc(b1-4)GlcNAc
# Method in brief: as §1
# GlcNAc(b1-3)Gal(b1-4)Glc = target: GlcNAc(b1-3)Gal(b1-4)Glc
# Method in brief: as §1
# Kdn(a2-3)Gal(b1-4)GlcNAc = target: Kdn(a2-3)Gal(b1-4)GlcNAc
# Method in brief: as §1
# [21] = target: Man(a1-3)[Man(a1-6)]Man(a1-6)[Man(a1-3)]Man(b1-4)GlcNAc(b1-4)GlcNAc
# Method in brief: as §1
# [22] = target: Neu5Ac(a2-3)Gal(b1-4)GlcNAc
# Method in brief: as §1
# Neu5Ac(a2-6)Gal(b1-4)Glc = target: Neu5Ac(a2-6)Gal(b1-4)Glc
# Method in brief: as §1
# [23] = target: Neu5Ac(a2-6)Gal(b1-4)GlcNAc(b1-2)Man(a1-3)[Neu5Ac(a2-3)Gal(b1-4)GlcNAc(b1-2)Man(a1-6)]Man(b1-4)GlcNAc(b1-4)GlcNAc
# Method in brief: as §1
# [24] = target: Neu5Ac(a2-6)Gal(b1-4)GlcNAc(b1-2)Man(a1-6)Man(b1-4)GlcNAc(b1-4)GlcNAc
# Method in brief: as §1
# [25] = target: Neu5Ac(a2-6)Gal(b1-4)GlcNAc(b1-6)GalNAc
# Method in brief: as §1
# [26] = target: Neu5Ac(a2-8)Neu5Ac(a2-3)Gal(b1-3)GalNAc(b1-4)[Neu5Ac(a2-3)]Gal(b1-4)Glc
# Method in brief: as §1
# [27] = target: Neu5Ac(a2-8)Neu5Ac(a2-3)Gal(b1-3)GalNAc(b1-4)[Neu5Ac(a2-8)Neu5Ac(a2-3)]Gal(b1-4)Glc
# Method in brief: as §1
# [28] = target: Neu5Ac(a2-8)Neu5Ac(a2-3)[GalNAc(b1-4)]Gal(b1-4)Glc
# Method in brief: as §1
# [29] = target: Neu5Gc(a2-3)Gal(b1-4)GlcNAc
# Method in brief: as §1
# [30] = target: Neu5Gc(a2-3)Gal(b1-4)GlcNAc(b1-3)Gal(b1-4)GlcNAc(b1-2)Man(a1-3)[Neu5Gc(a2-3)Gal(b1-4)GlcNAc(b1-3)Gal(b1-4)GlcNAc(b1-2)Man(a1-6)]Man(b1-4)GlcNAc(b1-4)GlcNAc
# Method in brief: as §1
# [31] = target: Neu5Gc(a2-3)Gal(b1-4)[Fuc(a1-3)]GlcNAc
# Method in brief: as §1
binder,measurement,setting,value
B1,glycan array binding signal (z-score),[1],-0.117
same,glycan array binding signal (z-score),[2],-0.126
same,glycan array binding signal (z-score),[3],4.47
same,glycan array binding signal (z-score),[4],2.42
same,glycan array binding signal (z-score),[5],6.35
same,glycan array binding signal (z-score),[6],0.709
same,glycan array binding signal (z-score),[7],-0.126
same,glycan array binding signal (z-score),[8],-0.124
same,glycan array binding signal (z-score),[9],-0.126
same,glycan array binding signal (z-score),[10],-0.115
same,glycan array binding signal (z-score),[11],-0.129
same,glycan array binding signal (z-score),Gal(a1-3)Gal(b1-4)GlcNAc,-0.122
same,glycan array binding signal (z-score),Gal(b1-3)Gal(b1-4)GlcNAc,-0.113
same,glycan array binding signal (z-score),[12],-0.122
same,glycan array binding signal (z-score),[13],-0.117
same,glycan array binding signal (z-score),[14],-0.113
same,glycan array binding signal (z-score),[15],-0.12
same,glycan array binding signal (z-score),Gal(b1-4)GlcNAc,-0.128
same,glycan array binding signal (z-score),[16],-0.132
same,glycan array binding signal (z-score),[17],-0.113
same,glycan array binding signal (z-score),[18],-0.123
same,glycan array binding signal (z-score),Gal6S(b1-3)GlcNAc,9.99
same,glycan array binding signal (z-score),Gal6S(b1-3)GlcNAc6S,6.09
same,glycan array binding signal (z-score),Gal6S(b1-4)Glc,1.73
same,glycan array binding signal (z-score),Gal6S(b1-4)Glc6S,3.07
same,glycan array binding signal (z-score),Gal6S(b1-4)GlcNAc,9.6
same,glycan array binding signal (z-score),Gal6S(b1-4)GlcNAc6S,13.3
same,glycan array binding signal (z-score),GalNAc(b1-3)Gal,-0.123
same,glycan array binding signal (z-score),[19],-0.136
same,glycan array binding signal (z-score),GalNAc6S(b1-4)GlcNAc,10.1
same,glycan array binding signal (z-score),[20],-0.124
same,glycan array binding signal (z-score),GlcNAc(b1-3)Gal(b1-4)Glc,-0.13
same,glycan array binding signal (z-score),Kdn(a2-3)Gal(b1-4)GlcNAc,-0.123
same,glycan array binding signal (z-score),[21],-0.104
same,glycan array binding signal (z-score),[22],-0.121
same,glycan array binding signal (z-score),Neu5Ac(a2-6)Gal(b1-4)Glc,-0.122
same,glycan array binding signal (z-score),[23],-0.127
same,glycan array binding signal (z-score),[24],-0.119
same,glycan array binding signal (z-score),[25],-0.123
same,glycan array binding signal (z-score),[26],-0.129
same,glycan array binding signal (z-score),[27],-0.12
same,glycan array binding signal (z-score),[28],-0.131
same,glycan array binding signal (z-score),[29],-0.122
same,glycan array binding signal (z-score),[30],-0.129
same,glycan array binding signal (z-score),[31],-0.113
